Molecules are shown by their SMILES. Values joined by “and” are separate entries in the source; they are usually repeats but may differ in a detail not shown here. Identical values can stand only once. More than one record can exist for a structure, and the calls need not agree. Active and inactive are the calls of the source. How the source made its calls: active means hit-call score of the fitted dose curve at least 0.9, where 1 is the maximum; inactive means score below 0.9.

We go through six compounds from PubChem BioAssay (EPA / NIEHS).

Read-out in assay [1]: C-C motif chemokine 2 (Homo sapiens) (UniProt P13500)
In words: BSK_KF3CT_MCP1: BioMAP Diversity Plus: KF3CT Assay for Monocyte Chemoattractant Protein 1 (MCP1/CCL2) Biomarker Activity (AID 2283073). The following applies: primary human keratinocytes with fibroblasts; actives raise or lower the signal. The essentials: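 KF3CT skin co-culture (keratinocytes/foreskin fibroblasts), 24 h post-dose; MCP-1 by ELISA; gain/loss of signal fit bidirectionally vs DMSO baseline.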

Read-out in assay [2]: Matrix Metallopeptidase 9 (MMP9), MMP9 (gene 4318)
Briefly: BSK_KF3CT_MMP9: BioMAP Diversity Plus: KF3CT Assay for Matrix Metallopeptidase 9 (MMP9) Biomarker Activity (AID 2283074). The following applies: primary human keratinocytes with fibroblasts; actives raise or lower the signal. An outline of the steps:
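Human keratinocyte and foreskin fibroblast co-culture exposed to chemicals for 24 h; MMP9 biomarker measured by ELISA, bidirectional fitting relative to DMSO; cytotoxicity tracked by SRB total protein staining in parallel cultures.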

Read-out in assay [3]: urokinase plasminogen activator (uPA), PLAU (gene 5328)
Briefly: BSK_KF3CT_uPA: BioMAP Diversity Plus: KF3CT Assay for urokinase plasminogen activator (uPA) Biomarker Activity (AID 2283075). Conditions: primary human keratinocytes with fibroblasts; actives raise or lower the signal. The essentials:
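Primary human keratinocyte/foreskin fibroblast co-culture exposed to chemical; uPA measured by ELISA at 24 h. Bidirectional fit versus DMSO, with parallel SRB total-protein staining for cytotoxicity.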

Read-out in assay [4]: CD40, CD40 (gene 958)
In words: BSK_LPS_CD40: BioMAP Diversity Plus: LPS Assay for CD40 Biomarker Activity (AID 2283076). The following applies: primary human HUVEC with PBMC; actives raise or lower the signal. The essentials:
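ELISA readout of CD40 in HUVEC/PBMC co-culture (BSK_LPS system), 24 h post-dosing; bidirectional curve fit, DMSO baseline; parallel SRB total-protein staining for cytotoxicity.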

Read-out in assay [5]: E-selectin (Homo sapiens) (UniProt P16581)
In words: BSK_LPS_Eselectin: BioMAP Diversity Plus: LPS Assay for Eselectin Biomarker Activity (AID 2283077). The following applies: primary human HUVEC with PBMC; actives raise or lower the signal. An outline of the steps:
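ELISA readout of E-selectin, 24 h post-dose, HUVEC + PBMC co-culture (LPS system). Gain or loss of signal vs DMSO baseline, bidirectional fit.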

Read-out in assay [6]: Interleukin-8 (IL8), CXCL8 (gene 3576)
Briefly: BSK_LPS_IL8: BioMAP Diversity Plus: LPS Assay for Interleukin-8 (IL8) Biomarker Activity (AID 2283078). Conditions: primary human HUVEC with PBMC; actives raise or lower the signal. An outline of the steps: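 HUVEC + PBMC co-culture, LPS-activated; test chemicals dosed, IL-8 read by ELISA at 24 h. Bidirectional curve fit vs DMSO baseline (gain or loss of signal).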

Assay [7] can be described thus: BSK_LPS_SRB: Viability Assessment in the BioMAP Diversity Plus: LPS Assay (AID 2283079).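 Further: total protein by sulforhodamine B absorbance as a cytotoxicity measure; measured one day after compound addition; fitted in both directions against DMSO so loss or gain of signal counts.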 The following applies: primary human HUVEC with PBMC. An outline of the steps:
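HUVEC + PBMC co-culture, LPS-stimulated; compound 24 h. 10% TCA fix, 0.1% SRB stain, A560. Bidirectional fit vs DMSO.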

Read-out in assay [8]: Interleukin-1 alpha (IL1a), IL1A (gene 3552)
Briefly: BSK_LPS_IL1a: BioMAP Diversity Plus: LPS Assay for Interleukin-1 alpha (IL1a) Biomarker Activity (AID 2283080). The following applies: primary human HUVEC with PBMC; actives raise or lower the signal. An outline of the steps:
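HUVEC/PBMC co-culture, LPS system; 24 h after dosing; IL-1a by ELISA; gain or loss of signal fitted bidirectionally vs DMSO baseline.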

Read-out in assay [9]: Monocyte Chemoattractant Protein-1 (MCP1), CCL2 (gene 6347)
In words: BSK_LPS_MCP1: BioMAP Diversity Plus: LPS Assay for Monocyte Chemoattractant Protein-1 (MCP1) Biomarker Activity (AID 2283081). The following applies: primary human HUVEC with PBMC; actives raise or lower the signal. An outline of the steps: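 ELISA read-out of MCP-1 after 24 h chemical dosing of a human umbilical vein endothelial cell/peripheral blood mononuclear cell co-culture stimulated with LPS. Gain or loss of signal fitted relative to DMSO controls.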

The nature of assay [10]: BSK_LPS_PGE2: BioMAP Diversity Plus: LPS Assay for Prostaglandin E2 (PGE2) Biomarker Activity (AID 2283082). The following applies: primary human HUVEC with PBMC; actives raise or lower the signal. An outline of the steps: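 Endpoint derived from bidirectional curve fitting versus DMSO of ELISA-measured PGE2 in LPS-stimulated human primary vascular co-culture (HUVEC with PBMC) harvested at 24 h.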

Read-out in assay [11]: Macrophage colony-stimulating factor (MCSF), CSF1 (gene 1435)
In words: BSK_LPS_MCSF: BioMAP Diversity Plus: LPS Assay for Macrophage colony-stimulating factor (MCSF) Biomarker Activity (AID 2283083). Conditions: primary human HUVEC with PBMC; actives raise or lower the signal. The essentials:
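HUVEC + PBMC co-culture (human primary), 24 h post-dose; M-CSF by ELISA; gain/loss of signal fitted bidirectionally vs DMSO baseline.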

Read-out in assay [12]: Tissue Factor, F3 (gene 2152)
In words: BSK_LPS_TissueFactor: BioMAP Diversity Plus: LPS Assay for Tissue Factor Biomarker Activity (AID 2283084). The following applies: primary human HUVEC with PBMC; actives raise or lower the signal. An outline of the steps: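 HUVEC/PBMC co-culture, LPS-activated; CD142 ELISA read 24 h post-dose; bidirectional curve fit vs DMSO negative control.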

Read-out in assay [13]: Tumor necrosis factor (Homo sapiens) (UniProt P01375)
In words: BSK_LPS_TNFa: BioMAP Diversity Plus: LPS Assay for Tumour Necrosis Factor alpha (TNFa) Biomarker Activity (AID 2283085). Conditions: primary human HUVEC with PBMC; actives raise or lower the signal. An outline of the steps:
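Primary human vascular co-culture of HUVEC and PBMC; TNFa ELISA 24 h after treatment, analysed as increase or decrease relative to DMSO control.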

Read-out in assay [14]: Vascular cell adhesion molecule 1 (VCAM1), VCAM1 (gene 7412)
In words: BSK_LPS_VCAM1: BioMAP Diversity Plus: LPS Assay for Vascular cell adhesion molecule 1 (VCAM1) Biomarker Activity (AID 2283086). The following applies: primary human HUVEC with PBMC; actives raise or lower the signal. An outline of the steps: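 Primary human vascular co-culture (umbilical vein endothelium plus PBMC) stimulated with LPS received chemical; 24 h later VCAM-1 was read by ELISA. Overt cytotoxicity was assessed by sulforhodamine B staining of parallel cultures at the same time point.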

Read-out in assay [15]: CD38, CD38 (gene 952)
Briefly: BSK_SAg_CD38: BioMAP Diversity Plus: SAg Assay for CD38 Biomarker Activity (AID 2283087). Conditions: primary human HUVEC with PBMC; actives raise or lower the signal. The essentials: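 Fluorescence ELISA of cell-surface CD38 served as the read-out, with either increase or decrease fitted against DMSO controls. Cells were a human umbilical vein endothelium plus PBMC co-culture under SEB/TSST-1 stimulation, measured 24 h after dosing.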

Read-out in assay [16]: CD40, CD40 (gene 958)
Briefly: BSK_SAg_CD40: BioMAP Diversity Plus: SAg Assay for CD40 Biomarker Activity (AID 2283088). The following applies: primary human HUVEC with PBMC; actives raise or lower the signal. An outline of the steps:
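HUVEC/PBMC co-culture, 24 h post-dose; CD40 by ELISA, fluorescence intensity; bidirectional fit vs DMSO negative control.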

Read-out in assay [17]: CD69, CD69 (gene 969)
Briefly: BSK_SAg_CD69: BioMAP Diversity Plus: SAg Assay for CD69 Biomarker Activity (AID 2283089). The following applies: primary human HUVEC with PBMC; actives raise or lower the signal. The essentials:
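ELISA, fluorescence read-out: CD69 on human umbilical vein endothelial cell + PBMC co-culture, 24 h post-dosing. Gain or loss of signal fitted bidirectionally against DMSO baseline.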

Read-out in assay [18]: Monocyte Chemoattractant Protein-1 (MCP1), CCL2 (gene 6347)
Briefly: BSK_SAg_MCP1: BioMAP Diversity Plus: SAg Assay for Monocyte Chemoattractant Protein-1 (MCP1) Biomarker Activity (AID 2283090). Conditions: primary human HUVEC with PBMC; actives raise or lower the signal. An outline of the steps:
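MCP-1 levels in the endothelial–PBMC SAg co-culture were quantified by ELISA at 24 h post-dosing; both increases and decreases versus DMSO scored. Cytotoxicity monitored by SRB total protein in parallel cultures.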

Read-out in assay [19]: E-selectin (Homo sapiens) (UniProt P16581)
Briefly: BSK_SAg_Eselectin: BioMAP Diversity Plus: SAg Assay for Eselectin Biomarker Activity (AID 2283091). Conditions: primary human HUVEC with PBMC; actives raise or lower the signal. An outline of the steps: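 E-selectin ELISA readout at 24 h post-dosing in human umbilical vein endothelial cell/PBMC co-culture; gain or loss of signal fitted relative to DMSO baseline.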

Read-out in assay [20]: Monokine induced gamma interferon (MIG), CXCL9 (gene 4283)
Briefly: BSK_SAg_MIG: BioMAP Diversity Plus: SAg Assay for Monokine induced gamma interferon (MIG) Biomarker Activity (AID 2283092). Conditions: primary human HUVEC with PBMC; actives raise or lower the signal. An outline of the steps:
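ELISA readout of MIG/CXCL9; primary human umbilical vein endothelial cells co-cultured with peripheral blood mononuclear cells; 24 h post-dose; gain/loss fit vs DMSO baseline.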

E-selectin (Homo sapiens), sequence (P16581 whole entry, looked up): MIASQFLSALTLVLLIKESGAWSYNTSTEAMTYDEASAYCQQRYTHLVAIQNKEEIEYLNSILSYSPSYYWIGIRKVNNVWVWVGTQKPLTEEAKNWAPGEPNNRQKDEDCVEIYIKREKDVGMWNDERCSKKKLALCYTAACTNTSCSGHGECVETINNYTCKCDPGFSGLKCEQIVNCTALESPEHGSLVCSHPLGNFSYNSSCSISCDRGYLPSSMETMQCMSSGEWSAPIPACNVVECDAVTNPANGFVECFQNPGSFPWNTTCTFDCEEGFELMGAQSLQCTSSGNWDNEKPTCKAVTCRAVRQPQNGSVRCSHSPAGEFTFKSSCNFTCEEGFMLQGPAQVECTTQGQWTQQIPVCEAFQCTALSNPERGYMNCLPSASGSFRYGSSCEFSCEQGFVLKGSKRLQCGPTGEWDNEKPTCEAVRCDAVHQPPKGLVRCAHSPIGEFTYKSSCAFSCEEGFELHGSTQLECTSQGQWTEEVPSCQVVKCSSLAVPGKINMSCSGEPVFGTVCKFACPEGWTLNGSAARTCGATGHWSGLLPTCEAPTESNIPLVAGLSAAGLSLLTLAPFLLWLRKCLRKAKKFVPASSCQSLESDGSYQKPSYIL
Tumor necrosis factor (Homo sapiens), sequence (P01375 whole entry, looked up): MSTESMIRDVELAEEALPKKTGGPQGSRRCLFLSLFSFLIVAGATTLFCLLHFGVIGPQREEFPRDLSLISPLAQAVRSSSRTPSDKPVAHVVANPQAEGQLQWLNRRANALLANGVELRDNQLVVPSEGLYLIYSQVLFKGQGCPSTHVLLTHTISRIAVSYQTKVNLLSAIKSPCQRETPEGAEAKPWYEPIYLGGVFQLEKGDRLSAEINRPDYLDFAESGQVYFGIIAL

With `NC(=O)O`, the outcome in assay [1], in assay [2], in assay [3], in [4], in [5] and in assay [6] was inactive. The result in assay [7], in [8], in assay [9], in assay [10], in assay [11] and in assay [12] was inactive. Further, the result in [13], in assay [14], in assay [15], in assay [16], in assay [17] and in assay [18] was inactive. The result in assay [19] and in assay [20] was inactive.

As usually defined, the AC50 is the concentration giving half of the maximal activity seen. For `COP(=S)(OC)Oc1cc(Cl)c(Cl)cc1Cl`, the result in assay [1], in assay [2], in assay [3], in assay [4], in [5] and in [6] was inactive. In addition, the outcome in assay [7], in assay [8], in assay [9], in assay [10], in assay [11] and in assay [12] was inactive. In addition, the outcome in assay [14], in assay [15], in [16], in [17], in [18] and in assay [20] was inactive. The AC50 in assay [13] was 32.6 µM (active); in [19] it was 5.51 µM (active).

As to `OCc1ccco1`, the result in [1], in assay [2], in assay [3], in [4], in [5] and in assay [6] was inactive. For the same compound, the result in assay [7], in assay [8], in [9], in [10], in assay [11] and in [12] was inactive. Besides, the result in [13], in assay [14], in assay [15], in assay [16], in assay [17] and in assay [18] was inactive. Moreover, the result in assay [19] and in assay [20] was inactive.

Consider `COc1cc(-c2ccc(N)c(OC)c2)ccc1N`, for which the result in assay [1], in [2], in assay [3], in [4], in [5] and in [6] was inactive. Moreover, the result in [7], in [8], in assay [9], in assay [11], in assay [12] and in [13] was inactive. Further, the outcome in assay [14], in assay [15], in [16], in assay [17], in assay [18] and in assay [20] was inactive. For the same compound, the AC50 in assay [10] is 3.63 µM (active) and 9 µM (active); in assay [11], 19.2 µM (active); in assay [12] it was 19.2 µM (active); in [14], 23.9 µM (active).

Regarding `O=Cc1cccc(Oc2ccccc2)c1`, the outcome in assay [1], in assay [2], in assay [3], in [4], in [5] and in assay [6] was inactive. Besides, the result in [7], in assay [8], in [9], in assay [10], in [11] and in assay [12] was inactive. Besides, the result in assay [13], in assay [14], in assay [15], in assay [16], in [17] and in assay [18] was inactive. Moreover, the outcome in assay [19] and in assay [20] was inactive.

Turning to `COC(=O)c1sccc1S(=O)(=O)NC(=O)Nc1nc(C)nc(OC)n1`, the result in assay [1], in [2], in assay [3], in assay [4], in assay [5] and in assay [6] was inactive. Moreover, the outcome in assay [7], in assay [8], in assay [9], in assay [10], in assay [11] and in [12] was inactive. In addition, the outcome in assay [13], in assay [14], in assay [15], in assay [16], in [17] and in [18] was inactive. For the same compound, the outcome in [19] and in [20] was inactive.
